Test [1] is described as follows: qHTS Assay for Identifying Gametocytocidal Compounds (AID 743244). Also: potency is read from the fitted curve at half-maximal effect.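 As to max response: % is scaled to controls: 0 for no effect and ±100 for the full control effect; actives lower the fluorescent signal which means gametocytes are killed.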 To be noted: P. falciparum 3D7 stage III-V gametocytes, alamarBlue, 72 h; max response: stronger effect = lower value. The method, boiled down:
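Stage III-V P. falciparum 3D7 gametocytes, 20,000 per well, were exposed to compounds for 72 h at 37C, 5% CO2. AlamarBlue was then added for 24 h and viability was read as fluorescence at Ex 525/Em 598 nm.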
On the technique in general: In qHTS, concentration-response curves come from the screen itself.

Test [2] in a line: qHTS assay for measurement of the activity of small molecule inhibitors on Zika virus induced Caspase-3 activity in human iPSC derived neural progenitor cells (hNPCs) (AID 1224857). Also: % of control where 0% means no effect; nearly all actives have a fitted effect of over 65% in size. The following applies: hNPCs ZIKV-induced caspase-3/7, Caspase-Glo luminescence, 6 h; series mostly up to 45.7 µM. A digest of the protocol:
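Human iPSC-derived neural progenitor cells pretreated 1 hr with compounds, then infected with Zika virus (2 FFU/cell) for 6 hours at 37 C. Caspase-3/7 measured by Caspase-Glo luminescence; % inhibition calculated from induction scaled to uninfected (0%) and infected (100%) wells.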

A short description of test [3]: qHTS assay for measurement of the activity of small molecule inhibitors on Zika virus induced Caspase-3 activity in human astrocytoma cells (AID 1224859).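 Also: plate controls were ZIKV-infected untreated cells for no effect and uninfected cells for full effect.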 The following applies: SNB-19 ZIKV-induced caspase-3/7, luminescence, 6 h; series mostly up to 45.7 µM. The method, boiled down: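 SNB-19 astrocytoma cells, 250/well, pretreated 1 h with compounds, then Zika virus at 2 FFU/cell for 6 h at 37 C; Caspase-Glo 3/7 luminescence after 30 min; percent inhibition normalised to uninfected and infected controls.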

The nature of test [4]: P-glycoprotein substrates identified in KB-8-5-11 adenocarcinoma cell line, qHTS therapeutic library screen (AID 1346987). Also: nearly all actives have a fitted effect of over 65% in size. Also: potency is read from the fitted curve at half-maximal effect. To be noted: KB-8-5-11 (P-gp overexpressing) viability, CellTiter-Glo, 72 h; series mostly up to 44.5 µM. The method, boiled down: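 Human cervical adenocarcinoma KB-8-5-11 cells, selected in colchicine to over-express P-gp and assayed without it, were exposed for 72 h to titrated compounds. An ATP-based luminescent viability signal gave AC50.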

Test [5] concerns the target T1, Hexokinase-4 (Homo sapiens) + Glucokinase regulatory protein (Homo sapiens) (UniProt P35557+Q14397). The test can be described thus: qHTS assay for inhibitors of recombinant human GCK-GKRP interaction: Diaphorase-coupled assay (AID 743205). The following applies: G6PDH/diaphorase resorufin fluorescence; series mostly up to 57.5 µM. A digest of the protocol:
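Inhibitors of the GCK–GKRP complex relieve GKRP suppression of GCK, detected through a G6PDH–diaphorase cascade reducing resazurin. Human GST-GCK and FLAG-GKRP are used at 10 nM with 5 mM glucose and 0.4 mM ATP.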

The target in test [6] is T1, Hexokinase-4 (Homo sapiens) + Glucokinase regulatory protein (Homo sapiens). The test can be described thus: qHTS assay for inhibitors of recombinant human GCK-GKRP interaction: ADP-Glo assay (AID 743206).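 Also: plate controls were DMSO plus enzyme for no effect and no enzyme for full effect.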 The following applies: ADP-Glo luminescence, 60 min, 0% = vehicle-only wells with enzyme present; series mostly up to 76.9 µM. A digest of the protocol:
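Pin-transferred compounds meet a 15 nM GST-GCK/15 nM FLAG-GKRP/2 uM S6P mix (dispense concentrations). ATP is then added to 0.4 mM final with 5 mM glucose, and the reaction runs 60 min at room temperature. ADP is quantified luminescently.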

For test [7] the target is unchanged. As to the kind of experiment: qHTS assay for inhibitors of recombinant human GCK-GKRP interaction: HTRF assay (AID 743207).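 Also: 0% = DMSO with GCK present and -100% = DMSO wells lacking GCK.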 The following applies: recombinant GCK-GKRP HTRF binding, 60 min, with sorbitol-6-phosphate; series mostly up to 57.5 µM. A digest of the protocol:
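Steps: dispense GCK–GKRP complex (5 nM each, GST- and FLAG-tagged) with 2 uM S6P; pin in compounds; add XL665/Eu-cryptate-labelled antibodies; incubate 60 min at room temperature; read time-resolved FRET at 665 and 615 nm.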

The target of test [8] is Atrial natriuretic peptide receptor 1 (Homo sapiens) (UniProt P16066). As to the kind of experiment: Natriuretic polypeptide receptor (hNpr1) antagonism - Pilot screen (AID 1347049; calls by dose curve;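 also: HEK293 cells with hNpr1 and GloSensor cGMP luciferase stimulated by 0.1 nM hNppA; agonist-evoked cGMP luminescence read 20 min after hNppA addition; % is scaled to controls: 0 for no effect and ±100 for the full control effect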). The following applies: hNpr1 cells, antagonist mode cGMP read-out; series mostly up to 57.5 µM. A digest of the protocol: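 Cells expressing receptor plus cGMP biosensor are seeded and incubated overnight at 37C, then loaded with GloSensor reagent (2% final) at room temperature for 2 h. Library compounds go on for 30 min. A pre-read precedes agonist (hNppA, 0.1 nM final) and a 20-min readout.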

The nature of test [9]: qHTS profiling of the MIPE4 collection as inhibitors of Plasmodium falciparum (3D7) proliferation (AID 743344; call rule not given here;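 also: scaled between DMSO vehicle wells and 0.29 µM artemisinin as full inhibition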). The following applies: P. falciparum 3D7 in erythrocytes, SYBR Green DNA fluorescence, 72 h; at 28.5 µM (top of the series) unless noted. The method, boiled down: (§1)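 Parasite DNA was quantified by SYBR Green I fluorescence (ex 485, em 535 nm) after overnight lysis in saponin/Triton buffer at room temperature. Cultures at 0.3% parasitemia and 2.5% hematocrit were first exposed to compound for 72 h at 37 C; signals were normalised to artemisinin (0.29 uM) and vehicle wells.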

The nature of test [10]: qHTS profiling of the MIPE4 collection as inhibitors of Plasmodium falciparum (DD2) proliferation (AID 743345; call rule not given here). To be noted: P. falciparum Dd2 in erythrocytes, SYBR Green DNA, 72 h; at 28.5 µM (top of the series) unless noted. The method, boiled down: as §1
Test [11] can be described thus: qHTS profiling of the MIPE4 collection as inhibitors of Plasmodium falciparum (DD2) proliferation (Rep 2) (AID 743346; call rule not given here). To be noted: P. falciparum Dd2 in erythrocytes, SYBR Green DNA, 72 h; at 28.5 µM (top of the series) unless noted. A digest of the protocol:
as §1

A short description of test [12]: qHTS profiling of the MIPE4 collection as inhibitors of Plasmodium falciparum (HB3) proliferation (AID 743347; call rule not given here;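 also: plate controls were DMSO vehicle wells for no effect and artemisinin wells for full effect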). The following applies: P. falciparum HB3 in erythrocytes, SYBR Green DNA, 72 h; at 28.5 µM (top of the series) unless noted. A digest of the protocol: as §1

Where “and” joins values, the source holds several entries; their conditions need not be identical. Equal entries are not always repeated. Records with an inconclusive call do not appear. Calls of active or inactive are those of the source. Unless noted, calls follow the shape of the dose curve; as a rule, active = well fitted curve in the direction sought with a large enough effect; inconclusive = small, poorly fitted or top-dose-only effect, or another doubt; inactive = no such curve, though single readings can be large; an effect the other way counts as inactive or inconclusive.

T1 sequence (P35557 whole entry, looked up): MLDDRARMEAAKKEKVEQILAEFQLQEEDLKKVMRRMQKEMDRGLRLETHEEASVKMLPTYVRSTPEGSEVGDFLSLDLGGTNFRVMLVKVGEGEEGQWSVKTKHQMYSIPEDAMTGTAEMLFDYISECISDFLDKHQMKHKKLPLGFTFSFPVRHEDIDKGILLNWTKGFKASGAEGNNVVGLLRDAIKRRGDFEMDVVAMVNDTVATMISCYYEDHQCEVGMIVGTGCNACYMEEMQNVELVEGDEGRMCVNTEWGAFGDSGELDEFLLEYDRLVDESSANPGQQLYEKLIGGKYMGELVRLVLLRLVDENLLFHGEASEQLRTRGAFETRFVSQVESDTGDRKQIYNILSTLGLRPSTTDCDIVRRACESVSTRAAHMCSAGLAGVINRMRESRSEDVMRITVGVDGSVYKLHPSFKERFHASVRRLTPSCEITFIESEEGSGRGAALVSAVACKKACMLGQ
T1 sequence (Q14397 whole entry, looked up): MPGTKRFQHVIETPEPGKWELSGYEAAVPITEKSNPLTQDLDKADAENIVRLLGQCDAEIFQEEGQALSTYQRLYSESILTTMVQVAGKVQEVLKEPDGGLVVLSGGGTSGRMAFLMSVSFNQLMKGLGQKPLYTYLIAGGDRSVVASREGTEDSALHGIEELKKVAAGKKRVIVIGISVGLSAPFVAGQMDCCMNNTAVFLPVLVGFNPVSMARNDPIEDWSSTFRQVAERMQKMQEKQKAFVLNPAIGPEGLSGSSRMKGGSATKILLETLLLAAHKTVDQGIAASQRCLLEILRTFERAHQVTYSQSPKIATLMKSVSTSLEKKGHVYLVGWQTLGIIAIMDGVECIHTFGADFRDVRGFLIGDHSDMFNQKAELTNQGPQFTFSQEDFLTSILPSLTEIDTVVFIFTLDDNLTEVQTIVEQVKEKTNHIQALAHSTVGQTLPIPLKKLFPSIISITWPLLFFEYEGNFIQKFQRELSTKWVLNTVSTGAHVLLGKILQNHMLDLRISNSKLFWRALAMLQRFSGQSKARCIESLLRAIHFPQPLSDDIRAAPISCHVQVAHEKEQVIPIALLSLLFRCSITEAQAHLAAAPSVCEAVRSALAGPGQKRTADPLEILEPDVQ
Chain of Atrial natriuretic peptide receptor 1 (Homo sapiens) (P16066 whole entry, looked up): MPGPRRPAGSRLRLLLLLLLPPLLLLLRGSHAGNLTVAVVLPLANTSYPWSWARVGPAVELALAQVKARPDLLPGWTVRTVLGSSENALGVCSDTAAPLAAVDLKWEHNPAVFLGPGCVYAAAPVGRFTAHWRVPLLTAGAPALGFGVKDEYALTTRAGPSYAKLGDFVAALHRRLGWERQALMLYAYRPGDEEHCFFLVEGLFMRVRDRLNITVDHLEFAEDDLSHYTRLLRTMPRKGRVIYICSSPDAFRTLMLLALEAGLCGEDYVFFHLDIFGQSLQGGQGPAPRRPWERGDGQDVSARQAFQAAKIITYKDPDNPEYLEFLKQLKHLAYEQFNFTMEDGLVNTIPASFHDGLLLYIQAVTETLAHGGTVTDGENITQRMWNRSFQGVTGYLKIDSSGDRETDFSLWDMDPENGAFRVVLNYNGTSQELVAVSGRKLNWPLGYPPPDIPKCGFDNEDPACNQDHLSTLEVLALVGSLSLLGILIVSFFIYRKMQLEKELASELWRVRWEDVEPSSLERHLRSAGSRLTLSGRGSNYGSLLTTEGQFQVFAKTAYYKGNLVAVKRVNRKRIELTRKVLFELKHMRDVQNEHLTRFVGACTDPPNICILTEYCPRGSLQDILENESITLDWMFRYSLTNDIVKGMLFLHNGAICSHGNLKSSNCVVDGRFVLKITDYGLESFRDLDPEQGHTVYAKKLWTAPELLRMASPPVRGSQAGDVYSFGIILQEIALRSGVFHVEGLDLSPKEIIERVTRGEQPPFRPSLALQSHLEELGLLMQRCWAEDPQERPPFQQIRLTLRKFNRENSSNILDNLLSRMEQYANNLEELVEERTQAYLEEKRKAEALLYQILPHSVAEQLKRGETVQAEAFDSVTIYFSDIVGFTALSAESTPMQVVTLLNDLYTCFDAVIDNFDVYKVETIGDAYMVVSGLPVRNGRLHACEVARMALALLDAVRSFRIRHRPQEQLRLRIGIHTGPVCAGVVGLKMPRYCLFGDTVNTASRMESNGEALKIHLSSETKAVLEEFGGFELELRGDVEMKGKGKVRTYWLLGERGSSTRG

On to `O=S(=O)(O)c1ccc2nc(-c3ccccc3)[nH]c2c1`, for which, in [1], the max response is 9.66% (inactive). Also, the Potency entry in test [2] and in [4] was “inactive” throughout. In addition, in test [3], the compound was classed as inactive.
As for `CC1CC(=O)NN=C1c1ccc(NCC(C)(C)NCC(O)COc2cc(Cl)ccc2C#N)cc1` (configuration not stated), the max response in test [1] was 11.8% (inactive). For the same compound, the Potency entry in [2] and in [4] was “inactive” in each case. For the same compound, the compound was called inactive in test [3].
As to `COc1cccc2c1[C@@H]1CN(CCCCn3c(=O)[nH]c4c(sc5ncc(-c6ccccc6)nc54)c3=O)C[C@@H]1CO2`, the outcome in test [5], in test [6], in test [7] and in [3] was inactive. Moreover, the max response in test [1] was 22.3% (inactive). In addition, the Potency result in test [2] and in test [8] was “inactive” in each case.
Consider `CCOC(=O)NNc1ccc(N(CC)CC(C)O)nn1` (configuration not stated), for which, in [1], the max response was 0.172% (inactive). The Potency entry in [2] and in test [4] was “inactive” each time. The compound was classed as inactive in test [3].
On to `CN1C(CSCC(F)(F)F)Nc2cc(Cl)c(S(N)(=O)=O)cc2S1(=O)=O` (configuration not stated), for which, in test [1], the max response is 2.14% (inactive). The Potency result in test [2] and in test [4] was “inactive” throughout. Moreover, in test [3], the call was inactive.
Take `O=C(COCCOCCOCC(=O)Nc1c(I)cc(I)c(C(=O)O)c1I)Nc1c(I)cc(I)c(C(=O)O)c1I`: in test [1], the max response is 31% (inactive). For the same compound, the Potency entry in test [2] and in [4] was “inactive” throughout. The call in test [3] was inactive.
Regarding `OCCc1ccccc1`, in test [1], the max response was 0.746% (inactive). In addition, the Potency result in test [2] and in test [4] was “inactive” in each case. In [3], the outcome was inactive.
Take `CC(NCCC(c1ccccc1)c1ccccc1)c1ccccc1` (configuration not stated): the Potency in [1] is 12.6 µM (active); in test [4], 16.4 µM (active). In addition, the parasite growth, % of DMSO control in test [9] turned out to be 9.45%. Besides, in [10], the parasite growth remaining, % of DMSO control (lower = more inhibition) amounted to 9.26%. The same compound returned a parasite growth, % of control (lower = inhibition) in test [11] of 16.7%. The compound further registered a growth, % of control in [12] of 3.07%. Also, the Potency entry in test [2] was “inactive”. The result in test [3] was inactive.
`NC(N)=NCCCCN=C(N)N`: the result in [5], in [6], in test [7] and in test [3] was inactive. Also, in [1], the max response was 2.24% (inactive) and 15.3% (inactive). In addition, the Potency entry in [2] and in [8] was “inactive” in each case.
As for `Nc1c(NC/C=C\COc2cc(CN3CCCCC3)ccn2)c(=O)c1=O`, the max response in test [1] is -0.695% (inactive). Moreover, the Potency entry in test [2] and in test [4] was “inactive” in each case. For the same compound, the compound was called inactive in test [3].
Turning to `CCCC(=O)O[C@]1(C(=O)COC(=O)CC)CC[C@H]2[C@@H]3CCC4=CC(=O)CC[C@]4(C)[C@H]3[C@@H](O)C[C@@]21C`, the max response in [1] is 31.6% (inactive). Moreover, the Potency entry in test [2] and in test [4] was “inactive” each time. Besides, the compound was called inactive in [3].
As to `COc1cc(C(=O)NC2CCCNC2)cc(OC)c1OC` (configuration not stated), the max response in test [1] is -0.328% (inactive). Besides, the Potency entry in [2] and in test [4] was “inactive” each time. In addition, in [3], the call was inactive.
`CC(C)(C)C(=O)OCOC(=O)C1N2C(=O)CC2S(=O)(=O)C1(C)C` (configuration not stated): in [1], the max response was 0.683% (inactive). Moreover, the Potency result in test [2] and in test [4] was “inactive” each time. Moreover, the result in test [3] was inactive.
